Measured values published in PubChem BioAssay (NCATS).
Inconclusive results are not listed. Calls of active or inactive are those of the source. Calls follow the shape of the dose curve; as a rule, active = well fitted inhibition curve with a large enough effect; inconclusive = small, poorly fitted or top-dose-only effect; inactive = flat fitted curve, though single readings scatter.

What was measured:
Test in all cases: qHTS profiling for inhibitors of Plasmodium falciparum proliferation (AID 504749); also: nearly all actives have a fitted effect of over 60% in size
Settings in all cases: P. falciparum in erythrocytes, SYBR Green DNA, 72 h; series mostly up to 28.7 µM
[1] = tested on: 7G8
Procedure, shortened: (§1)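 In a 72 h erythrocytic culture (37 C, humidified, 5% CO2) at 2.5% hematocrit and 0.3% starting parasitemia, compounds were tested; SYBR Green I in detergent lysis buffer stained parasite DNA overnight.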

[2] = tested on: ATS189
Procedure, shortened: as §1

[3] = tested on: C2A
Procedure, shortened: as §1

[4] = tested on: CP185
Procedure, shortened: as §1

[5] = tested on: CP194
Procedure, shortened: as §1

[6] = tested on: CP203
Procedure, shortened: as §1

[7] = tested on: CP211
Procedure, shortened: as §1

[8] = tested on: CP215
Procedure, shortened: as §1

[9] = tested on: CP265
Procedure, shortened: as §1

[10] = tested on: CP269
Procedure, shortened: as §1

[11] = tested on: CP297
Procedure, shortened: as §1

[12] = tested on: CP305
Procedure, shortened: as §1

[13] = tested on: CP315
Procedure, shortened: as §1

[14] = tested on: CP325
Procedure, shortened: as §1

[15] = tested on: DIV14
Procedure, shortened: as §1

[16] = tested on: FAB9
Procedure, shortened: as §1

[17] = tested on: ICS
Procedure, shortened: as §1

[18] = tested on: JCK
Procedure, shortened: as §1

[19] = tested on: PAD
Procedure, shortened: as §1

[20] = tested on: PC49
Procedure, shortened: as §1

Measured: Potency

Nc1nc(O)c(-c2ccccc2)o1
inactive: all assays above

CC1OC(O[C@H]2C[C@@H](O)[C@]3(CO)[C@@H]4C(CC[C@]3(O)C2)[C@@]2(O)CC[C@H](C3=CC(=O)OC3)[C@@]2(C)C[C@H]4O)C(O)C(O)C1O (stereo not given in full)
inactive: all assays above
